tim10-1 inh: tim10-1 yeast growth inhibition; S. cerevisiae tim10-1 ts strain growth, BacTiter-Glo, 24 h; inhibition, % at 20 µM; 330,000 compounds, 2.2% hits; AID 463190;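 active = inhibition of at least 40%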;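 note: mutant grown at 25 °C; 0% = DMSO wells with yeast and 100% = wells holding no yeast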
tim23-1 inh: inhibits growth of tim23-1 mutant yeast | AID 463212 | S. cerevisiae tim23-1 growth, BacTiter-Glo luminescence, 24 h | 330,000 compounds, 1.3% hits | inhibition, % at 20 µM;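 active = growth inhibition of the mutant yeast at or above 50%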;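 note: temperature-sensitive mutant grown at 25 °C; plate controls were DMSO-treated mutant yeast for no effect and medium wells lacking yeast for full effect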
B2AR ag: agonists of human beta-2 adrenergic receptor inducing internalization. Am2.2-beta2AR cells, FAP receptor internalization, flow cytometry. response, % (no concentration beside the values). 340,000 compounds, 0.43% hits. AID 504454;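 active = response above a set limit, near 3 SD of response in nonfluorescent compounds, cut at about 42% in these data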
Target sequence (P07550 whole entry, looked up): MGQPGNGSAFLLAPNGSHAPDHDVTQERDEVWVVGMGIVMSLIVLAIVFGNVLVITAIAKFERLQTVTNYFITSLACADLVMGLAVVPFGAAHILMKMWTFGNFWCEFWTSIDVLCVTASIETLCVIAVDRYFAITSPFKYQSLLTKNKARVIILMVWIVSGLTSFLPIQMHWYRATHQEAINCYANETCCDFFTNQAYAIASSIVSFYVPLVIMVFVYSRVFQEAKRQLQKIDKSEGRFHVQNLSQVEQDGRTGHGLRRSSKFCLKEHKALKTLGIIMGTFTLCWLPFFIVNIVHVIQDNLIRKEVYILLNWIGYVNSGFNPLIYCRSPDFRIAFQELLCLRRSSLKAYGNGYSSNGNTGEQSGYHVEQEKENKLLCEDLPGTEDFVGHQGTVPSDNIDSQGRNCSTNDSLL
PfHsp90 yeast 2: reduces growth (ATP signal) of yeast expressing P. falciparum Hsp90 | 310,000 compounds, 0.32% hits | S. cerevisiae expressing PfHsp90, BacTiter-Glo ATP, 48 h; yeast lacking PDR1 and PDR3 efflux regulators | inhibition, % at 9.4 µM;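 active = every replicate shows inhibition above about 80%, whatever the replicate mean, limit read from the data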;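 note: 0% = DMSO neutral controls and 100% = 20 µM radicicol positive controls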
TIM10 inh: growth inhibitors of TIM10 yeast strain; S. cerevisiae TIM10 strain growth, BacTiter-Glo luminescence, 24 h; inhibition, % at 10 µM; 330,000 compounds, 1.4% hits; AID 463195;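 active = inhibition of 40% or more at the single tested concentration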;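 note: wild-type TIM10 isogenic control strain grown at permissive 25 °C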
* marks the source's active call; other numbers are inactive results; i = inactive; nt = not tested or not shown. Shown are actives, neighbours in structure and some others; about 3.8% of the full set was active somewhere.

SMILES	tim10-1 inh	tim23-1 inh	B2AR ag	PfHsp90 yeast 2	TIM10 inh
Nc1ncnc2c1ncn2-c1ccccc1Cl	nt	nt	-1.0	-6.5	nt
Cc1cc(C)c2c(N=NN3CCOCC3)[nH]nc2n1	8.9	4.9	-1.2	101.9*	3.3
O=C1ON=C(c2ccccc2)/C1=C/c1ccc(O)cc1	33.9	40.9	46.6*	-1.1	19.3
CCOC(=O)C1=Nc2ccccc2C1=[N+]=[N-]	14.0	36.2	0.2	122.3*	-29.1
COc1ccccc1-c1cc(C(F)(F)F)nc(S(C)(=O)=O)n1	13.1	-9.0	58.0*	2.5	18.4
Cc1ccc(OCCNC(=O)C(C)SCC(=O)Nc2ccc(F)cc2)cc1 (stereo not given)	-2.0	2.5	2.9	-1.8	-2.9
CC(NCC(=O)NC(=O)NCCC1=CCCCC1)c1ccc(S(N)(=O)=O)cc1 (stereo not given)	nt	nt	1.1	3.9	nt
CC(=O)Nc1cccc(/C(C)=N/Nc2ccc(S(=O)(=O)Nc3ccccc3C(=O)O)cc2[N+](=O)[O-])c1	nt	nt	4.5	nt	nt
CC(=O)c1ccc(NS(=O)(=O)c2ccc(-c3cnc(C4CC4)o3)cc2)cc1	10.7	19.6	-12.6	-17.6	6.0
Cc1cccc(Cn2ncc(Cl)c(Cl)c2=O)c1	36.9	18.9	32.6	-22.0	-4.2
COc1cc(/C=C2/C(=O)ON=C2c2ccccc2)ccc1O	29.0	35.9	42.2*	-15.1	-6.6
CCCCN(CCCC)S(=O)(=O)c1ccc(NC(=O)Cc2cccs2)cc1	15.4	25.0	51.0*	18.1	13.6
C/C(CC(=O)Nc1ccc2c(c1)OCCO2)=N\NC(=O)c1ccccc1F	13.0	16.3	45.1*	-7.2	-4.1
O=C(COC(=O)c1ccc2c(c1)C(=O)N(c1cccc3ncccc13)C2=O)c1ccc(Cl)cc1	10.6	2.5	63.2*	10.1	4.4
CC1CCN(c2nc(-c3cccnc3)nc3scc(-c4ccccc4)c23)CC1	26.6	19.6	-10.9	-14.3	7.8
COc1ccc2c(c1)[C@H]1[C@H](CO2)[C@H](c2ccccc2)[C@]2(C)C(=O)Nc3ccc(Cl)cc3C(=O)N12	nt	nt	2.2	136.6*	nt
Cc1cccnc1Nc1nc(-c2ccccn2)cs1	-29.5	10.2	13.1	106.0*	34.5
COc1cccc(NC(=O)CN(C)C(=O)CCCc2nc3ccccc3s2)c1	4.2	-3.9	-7.3	-14.5	1.7
CN(C)C(CNC(=O)c1cccc(S(=O)(=O)N2CCN(c3ccc(F)cc3)CC2)c1)c1ccccc1 (stereo not given)	nt	nt	11.0	2.2	nt
C=CCN(CC=C)C(=S)NC(=O)c1ccc(OC)c(Br)c1	14.3	45.5	3.0	-55.0	24.7
CCCCOc1ccc(C(=O)N/N=C/c2ccc(OCCN3CCCCC3)c(OC)c2)cc1	15.0	-1.4	43.3*	6.9	11.6
Cc1cc(NC(=O)c2sc(Nc3ccc(F)cc3)nc2N)no1	-21.1	5.8	7.2	4.3	26.5
c1nc(SSc2ncnc3nc[nH]c23)c2[nH]cnc2n1	nt	nt	-6.3	-53.5	nt
Cc1cc(/C=c2\sc3nc4ccccc4n3c2=O)c(C)n1-c1ccc(C(=O)O)cc1	nt	nt	-4.8	111.8*	nt
Nn1cnc2scc(-c3cccs3)c2c1=O	-9.7	3.0	2.2	4.9	-1.9
SMILES	tim10-1 inh	tim23-1 inh	B2AR ag	PfHsp90 yeast 2	TIM10 inh
COc1cc(Cl)c(C)cc1NC(=O)COC(=O)c1cc[n+]([O-])cc1	-14.8	17.7	5.0	-5.1	15.3
O=C1[C@@H]2C(c3cccnc3)=NO[C@@H]2C(=O)N1c1ccc(Br)cc1	-6.0	10.9	-1.5	94.2*	3.4
Cc1ccc(C(=O)N2CCN(c3ccccc3Cl)CC2)cc1[N+](=O)[O-]	13.3	46.5	-2.5	105.4*	10.4
CC1CCN(C2CC(=O)N(c3ccc(Br)cc3Br)C2=O)CC1 (stereo not given)	26.6	30.3	-0.9	107.4*	28.6
COc1ccc(CC(=O)OCC(=O)NC2CCCCC2)cc1OC	10.3	15.8	-4.2	nt	-2.3
CCOC(=O)c1ccc(N2C(=O)CC(N3CCC(O)(c4ccc(Br)cc4)CC3)C2=O)cc1 (stereo not given)	15.4	9.7	-2.7	96.4*	13.5
CCOC(=O)c1ccc(N2C(=O)CC(N3CCC(O)(c4ccc(Cl)cc4)CC3)C2=O)cc1 (stereo not given)	29.5	25.1	-5.8	101.3*	34.2
CCOC(=O)N/N=C/c1cn(CCCOc2ccc(C)cc2)c2ccccc12	24.0	13.5	71.0*	14.8	21.7
c1cc(SC2CCCCC2)cc(-c2nc3cnccn3c2NC2CCCCC2)c1	20.4	34.1	50.2*	-27.0	16.7
Oc1c(C(Nc2nccs2)c2ccc(C(F)(F)F)cc2)ccc2cccnc12 (stereo not given)	nt	nt	36.3	102.0*	nt
C#CCOCCOCCOCCNc1nc(N2CCN(C(=O)[C@H](Cc3ccc(O)cc3)n3cc([C@@H](N)C(C)CC)nn3)CC2)nc(N2CCN(C(=O)[C@H](Cc3cc4ccccc4[nH]3)n3cc([C@@H](N)C(C)CC)nn3)CC2)n1 (stereo not given in full)	-3.2	4.1	58.4*	1.0	0.1
O=C(Nc1nc(-c2ccccn2)cs1)c1cc2ccccc2o1	12.6	19.9	6.1	104.9*	21.3
CC(=O)Nc1cccc(-c2cn3ccc(C)cc3n2)c1	-0.6	3.9	-9.2	-37.2	3.2
CCN1CCN(C(=S)NC(=O)c2cccs2)CC1	6.6	-7.2	-0.2	-15.9	0.6
CC(C)CC(=O)/C(=C\c1ccc(Cl)cc1Cl)n1cncn1	nt	nt	46.5*	129.2*	nt
O=[N+]([O-])c1ccc(-c2cn(-c3ccccc3F)c(=S)[nH]2)cc1	12.5	-0.6	13.2	-4.9	2.8
Cc1ccc(S(=O)(=O)Nc2ccc3cc([N+](=O)[O-])ccc3c2[N+](=O)[O-])cc1	nt	nt	9.8	110.8*	nt
CC(C)CC(=O)/C(=C/c1ccc(N(C)C)cc1)n1cncn1	23.7	33.6	-4.8	14.7	24.1
CCN1CN(Cc2ccco2)CNC1=S	-1.9	2.9	48.5*	-2.6	6.9
CCOC(=O)N1CCN(C(=O)CS(=O)Cc2nc(-c3ccc(OC)c(OC)c3)oc2C)CC1 (stereo not given)	5.6	13.9	-5.6	-10.6	10.7
Cc1cccc(OCC(=O)O/N=C(\N)Cc2ccc([N+](=O)[O-])cc2)c1	15.2	24.8	3.5	0.7	32.0
Oc1ccc(/C=N/Nc2ccc(Cl)nn2)c(O)c1O	23.5	11.5	91.5*	14.6	15.1
CCCc1cc(C(=O)Nc2ccc(CC)cc2)no1	21.0	33.6	1.8	-31.5	3.2
N#C/C(=C\c1ccc(F)cc1)C(=O)NC1CCS(=O)(=O)C1 (stereo not given)	23.3	20.4	-0.1	-65.5	20.5
Cc1cc(C)cc(-n2ncc3c2CCCC3NC(=O)CCN2Cc3ccccc3C2=O)c1 (stereo not given)	15.2	6.2	-5.8	5.7	12.9
